# From the supplement of paper PMC3334620
# In all, about 33,000 sequences were measured (“E-score (-0.5 to 0.5)”: median about -0.0059, highest 2% from about 0.26 on). This is one part of a sample in which the highest values are shown more often than they occur.
# Target: T1, Cin5 (UniProt P40917)
# T1 sequence: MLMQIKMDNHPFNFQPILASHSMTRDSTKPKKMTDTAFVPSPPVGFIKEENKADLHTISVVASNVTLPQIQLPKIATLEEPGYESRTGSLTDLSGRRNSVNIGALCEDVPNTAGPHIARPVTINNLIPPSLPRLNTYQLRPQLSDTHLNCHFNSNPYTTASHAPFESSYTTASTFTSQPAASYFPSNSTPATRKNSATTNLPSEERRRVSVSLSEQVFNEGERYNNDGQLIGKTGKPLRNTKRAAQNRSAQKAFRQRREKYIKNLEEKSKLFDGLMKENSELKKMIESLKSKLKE
# Assay: PBM E-score (8-mer binding enrichment) (E-score (-0.5 to 0.5)); higher = stronger / more preferred TF binding
# Conditions: protein concentration: 100 nM; construct: GST-full length
# Description: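 Universal 'all 10-mer' protein binding microarrays (Agilent AMADID 015681) probed with GST-tagged S. cerevisiae TFs (full-length or DBD) made by in vitro transcription/translation (PURExpress), about 100-200 nM. Bound TF was detected with fluorescent anti-GST. Each ungapped 8-mer (which stands for itself and its reverse complement) is scored by the PBM enrichment score (E-score), a modified Wilcoxon-Mann-Whitney statistic from -0.5 to +0.5, computed with the Universal PBM Analysis Suite. Scale: above 0.35 generally sequence-specific binding.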
row,Sequence,PBM E-score
1,GAGGTCCA,-0.14
2,GCGAGACC,-0.127
3,AACACTTA,0.154
4,AACGGGAG,-0.0138
5,AGTGGTCC,-0.116
6,CCTTTGTC,-0.0179
7,CAAAAATA,0.277
8,ATTAGTAC,0.173
9,CTTAACAC,0.152
10,GTAGATAA,0.28
11,ACTAAACC,-0.0367
12,ATGTCAGA,0.114
13,CGGAATGA,0.146
14,ACTCCTAA,0.00319
15,GGGACACC,-0.238
16,AGGTTAGC,-0.199
17,ATGACATA,0.296
18,GCTTTGTA,0.174
19,AATATGAG,0.0321
20,TATATCAA,0.196
21,CTTATCAC,0.0488
22,CCTGAAAA,-0.101
23,CTAATACA,0.161
24,GTGGAGGA,-0.0744
25,CAATACAG,0.0431

row,Sequence,PBM E-score
1,TAATCATA,0.326
2,CCTGATTA,0.252
3,ATAAATTG,0.272
4,CTAGTGTC,-0.0545
5,AGTCTGGA,0.041
6,AACATAAT,0.346
7,AAGAGCCG,-0.187
8,CTCAGGTA,0.0217
9,ATAAGCAC,0.175
10,GCCCAGTA,-0.0745
11,GTATCACA,0.154
12,GCTATTAA,0.0303
13,ACTAAGCG,0.149
14,AGGATATA,0.152
15,GGGAAATA,0.0795
16,ACCAACGC,-0.0288
17,ATACTCAA,0.204
18,GCAGTACC,-0.0675
19,CTAATATA,0.0911
20,ATTACAAG,0.131
21,ATATTAAA,0.35
22,ACGTCATC,0.259
23,CTACCCGA,-0.0656
24,GTTTATTA,0.215
25,GAGGGGGA,-0.324

row,Sequence,PBM E-score
1,ATTAGGGC,-0.0867
2,ATAATCAC,0.233
3,AAATATAA,0.203
4,CTTACTAA,0.313
5,ACCATTCA,0.0437
6,AGTATATC,0.126
7,CATAGTAA,0.279
8,ACTTAACA,0.0535
9,GAGCTCCA,-0.092
10,ACGATTAG,0.158
11,GTAATATA,0.323
12,GATTATCC,0.0776
13,CCGGTTGC,0.00629
14,CTCTATTA,0.0158
15,TATCGATA,0.0449
16,AAGGGCGA,-0.241
17,ACTGGAGC,-0.253
18,ATGTATTG,0.304
19,ATCAAGCA,0.114
20,CTATTATA,0.142
21,ACTTTTCT,0.0353
22,AGAGGACC,-0.22
23,GTTATCAA,0.0472
24,TGCTTACA,0.305
25,AAAAACCA,0.0166

row,Sequence,PBM E-score
1,ATAATAGA,0.221
2,CAATGGTA,0.101
3,CCGGGGCC,-0.242
4,CCCCGGTC,-0.2
5,ACGTATTA,0.298
6,CCGTAAAC,0.072
7,GCAAGGAA,-0.0209
8,ATATTGTA,0.151
9,ACAATCGA,0.0876
10,AATTTAGA,0.0855
11,ACCTATAC,0.0459
12,GTTTTATA,0.148
13,ACGGAGAG,0.00731
14,GAAATATA,0.287
15,AGCCAAAA,0.0959
16,GTATTCGA,-0.0476
17,TAACATAA,0.317
18,CATTAGTC,0.0189
19,GAATGGAA,0.181
20,CGTGATTA,0.273
21,CCTGCGTA,-0.115
22,TATATAAA,0.283
23,ACTAATAC,0.26
24,AATTTTTC,0.057
25,CATATAAA,0.138

row,Sequence,PBM E-score
1,CTTTGCGC,0.123
2,AATTCGCG,0.0954
3,GATTCTTA,0.213
4,AGTGCTTA,0.199
5,GCCTCCTA,-0.264
6,CTCCATTA,-0.0341
7,GGGGAAAC,-0.0321
8,GCAATCGA,0.0191
9,CCGTAATC,0.329
10,AGTAAGTA,0.227
11,ATCTCGCG,0.266
12,CGCGAATC,0.0184
13,CGGCCGTC,-0.125
14,AACAAAAA,0.209
15,AAACATGA,0.131
16,ATTAGGTA,0.271
17,AATAATTC,0.261
18,ATTTTTCC,-0.0233
19,AAAAGCTT,-0.127
20,GAAGTGAA,0.202
21,CGAGTAGA,-0.139
22,GTTAACTA,0.205
23,ACAGGACG,-0.133
24,ACACTCAC,0.066
25,ACTCAGAC,-0.0116

row,Sequence,PBM E-score
1,CGACGTCC,0.0493
2,ACATCATC,0.344
3,CTATCATA,0.21
4,TCTTCCCA,-0.177
5,AATACAAG,0.294
6,CAAGAAGC,0.0478
7,TAATAAAA,0.235
8,CTGTCAGC,0.148
9,AGGACCGG,-0.294
10,TCATTACA,0.164
11,ATCGTAAA,0.0952
12,CTTTAGCC,0.0446
13,ATATGATC,0.258
14,CGAGAGCC,-0.163
15,AAAATATA,0.159
16,ATAACGAA,0.294
17,ACGTAAAG,0.191
18,CGTGCCTA,-0.177
19,CTCATTTC,-0.04
20,AAAATCGC,0.0818
21,AAACAAAA,0.137
22,ACGCACTA,0.0242
23,CAATTATA,0.126
24,ACTATAAT,0.27
25,CGGTACTC,-0.161

row,Sequence,PBM E-score
1,AGTAATTG,0.132
2,AATCTACC,0.138
3,ACTAATTA,0.228
4,AGGGCCAA,-0.313
5,GTTACGAA,0.16
6,GTACCGGA,-0.00967
7,GAAGCTTA,0.171
8,GATATCGA,0.0864
9,CGATTACA,0.177
10,AGTTTCGC,0.0693
11,ATCTGCGA,0.00217
12,CACCCGGC,-0.351
13,GAAACTGA,-0.17
14,GCAGATAA,0.0212
15,ATACCATA,0.259
16,TGAACAAA,0.217
17,GTATAACA,0.126
18,AATCATTG,0.207
19,GATATTGA,0.0812
20,GTGCTAAA,0.00722
21,CGGCTTAG,-0.0489
22,ACGGCAAT,0.273
23,CATTGCAA,-0.0643
24,GATTTCGA,0.11
25,ATGCATCA,0.287

row,Sequence,PBM E-score
1,TCTATTAA,0.109
2,AGTTACTC,0.0474
3,CAAGCGAA,0.187
4,ACACGTTG,-0.238
5,CTGCTATA,0.117
6,ACTATGTA,0.202
7,TTAGATAA,0.32
8,CCCCCCTC,-0.465
9,CAAAGATA,0.12
10,CAGCTTGC,-0.0574
11,TTAAATAA,0.313
12,ACGTATCA,0.156
13,TGATGGCA,-0.112
14,AAGCTTAA,0.164
15,CGCTTACA,0.315
16,ATAATAAA,0.24
17,CTAAAGTA,-0.0582
18,ATCCGGAT,0.259
19,CTGGACCA,-0.148
20,GCAGCACA,0.00715
21,CCGTAATA,0.203
22,ATTGTCTA,0.273
23,AAGGAAAT,0.0752
24,CTGCTTCC,-0.178
25,ACATAAAC,0.263

row,Sequence,PBM E-score
1,GATAATTA,0.218
2,CAATATCC,0.116
3,ATAAGCGA,0.267
4,ACTTCGCC,0.0471
5,CAACGACC,-0.0159
6,ACCTACTC,0.0706
7,GTAATCAA,0.392
8,AGATTATG,0.248
9,AATCTAAT,0.0853
10,TAAAATTA,0.178
11,AGGGGTGC,-0.088
12,AATTACAT,0.322
13,CACTGTTC,-0.108
14,ACGTCTCA,0.124
15,TTACGCAA,0.306
16,AAAAGTTT,0.00197
17,ATCACCTG,0.148
18,ACTGCAAC,-0.0484
19,GTATTGTA,0.274
